Source: PubChem (SRMLSC)
Spn MK inh: S. pneumoniae MK inhibitors, primary screen, biochemical, PK/LDH-coupled NADH absorbance; mevalonate kinase [Streptococcus pneumoniae D39]; purified MK, PK/LDH-coupled NADH absorbance 340 nm; inhibition, % at 10 µM; actives 0.48% (n = 65,000); AID 555, 2006;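 active = ranked among the strongest by inhibition in the single 10 µM screen, a fixed top-ranked set picked for dose follow-up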
NADH coupling: inhibitors of PK/LDH coupling enzymes, profiling panel, artefact control, biochemical, MLSMR library; coupled PK/LDH NADH assays, four targets; IC50, µM (series often up to 10 µM); actives 0.02% (n = 65,000); AID 774, 2007;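 active = single-dose screening hits from any of four coupled enzyme assays that gave an IC50 when retested across doses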;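 note: the DPM-DC format reads NADH fluorescence rather than 340 nm absorbance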
Fluor 339 460: intrinsic fluorescence of library compounds, ex339/em460 – biochemical, MLSMR library, data from DPM-DC assay, artefact control, profiling panel | compound autofluorescence, ex339/em460 nm, NADH buffer; hits give high values; 1 = no-compound wells, NADH background | fluorescence fold increase at 10 µM | actives 5.5% (n = 65,000);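 active = at 10 µM, mean starting fluorescence two-fold or more over control wells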;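 note: signal is the first read of a kinetic run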
Abs 340nm: compound light absorbance at 340 nm, profiling panel, artefact control, biochemical, MLSMR library, data from PS, PMK, MK assays; compound absorbance at 340 nm, fold over control; fold change at 10 µM; 65,000 tested, under 10 active;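 active = at 10 µM dose, initial 340 nm absorbance at least 2 fold that of control wells; inactive = change under 2 fold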;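 note: initial absorbance extrapolated from kinetic A340 decline of NADH oxidation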
DPM-DC inhibit: S. pneumoniae DPM-DC inhibitors, primary screen, biochemical, PK/LDH-coupled NADH fluorescence. diphosphomevalonate decarboxylase (Streptococcus pneumoniae D39). purified DPM-DC. calls only at 10 µM. actives 0.49% (n = 65,000). AID 556, 2006;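 active = the 320 compounds with the highest percent inhibition in the single-dose primary screen, excluding strongly autofluorescent ones, cut at about 32% in these data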;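 note: kinetic rate of NADH fluorescence loss reporting ADP formed by the decarboxylase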
PMK inhibit: S. pneumoniae PMK inhibitors, primary screen, biochemical, mevalonate pathway, pilot trial included. purified PMK, PK/LDH-coupled NADH absorbance 340 nm. inhibition, % at 10 µM. actives 0.49% (n = 65,000). AID 539, 2006;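 active = top-ranked compounds by inhibition in the single 10 µM screen, taking a fixed number of the strongest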
A number is an active result; i = inactive; nt = no result shown; + = active, no number. The list is not random: actives were taken first. Their share in the collection is about 6.8%.

SMILES	Spn MK inh	NADH coupling	Fluor 339 460	Abs 340nm	DPM-DC inhibit	PMK inhibit
CCOC(=O)c1c(NC(=O)c2noc3c2CCCC3)sc(C)c1C	i	i	3.3	i	i	i
CCNc1cc2oc(=O)c(CN3CCOCC3)c(C)c2cc1C	i	i	2.2	i	nt	i
O=C(Nc1ccccc1)c1ccccc1O	i	i	2.06	i	nt	i
Cc1ccc(-c2nc3cnccn3c2Nc2ccccc2)o1	i	i	2.1	i	nt	i
COc1ccc(CNc2oc(-c3ccccc3)nc2C#N)cc1	i	i	i	i	nt	i
COc1cc(C)c(N)cc1C(C)C	i	i	i	i	i	i
Cc1ccc(S(=O)c2ccc(C)cc2)cc1	i	i	i	i	i	i
CCOC(=O)C1CCN(C(=O)Nc2ccc3oc(C)nc3c2)CC1	i	i	i	i	i	i
COc1ccc2[nH]c(=O)c(CN(CCCN(C)C)C(=O)Nc3ccc(F)cc3)cc2c1	i	i	2.74	i	i	i
Cc1ccc(CNc2ccc3c(c2)OCO3)c(C)c1	i	i	i	i	i	i
CC1(C)Cc2c(c(N3CCOCC3)nc3sc(C#N)c(N)c23)CS1	i	i	2.5	i	nt	i
O=C(CN1CCC(C(=O)c2ccc(Cl)cc2)CC1)Nc1ccc2c(c1)OCCO2	i	i	i	i	i	i
CCOC(=O)C1CCN(C(=O)CCCCn2c(=O)[nH]c3ccccc3c2=O)CC1	i	i	i	i	i	i
CCOc1ccc(OCC)c(NC(=O)CCn2c(=O)oc3ccccc32)c1	i	i	i	i	i	i
CCCn1c(=NC(=O)c2ccncc2)c(C#N)cc2c(=O)n3cccc(C)c3nc21	i	i	3.6	i	nt	i
CCOc1nc(-c2ccc(OC)cc2)ccc1-c1noc(-c2ccncc2)n1	i	i	2.96	i	i	i
Cc1ccc(S(=O)(=O)C(C#N)c2nc3ccccc3nc2N2CCCC2)cc1 (centres undefined)	i	i	3.79	i	nt	i
COc1cccc(C(=O)N(Cc2ccc(N(C)C)cc2)C2CCS(=O)(=O)C2)c1 (centres undefined)	i	i	i	i	i	i
CC(C)c1ccc(-c2nc3c([nH]2)c(=O)n(C)c(=O)n3C)cc1	i	i	2.5	i	+	i
CCOc1cc2c(cc1OCC)C(c1cc(OC)c(O)c(OC)c1)NCC2 (centres undefined)	i	i	i	i	i	i
COc1ccc(C)cc1NC(=O)CN1CCN(S(=O)(=O)c2ccc(Br)cc2)CC1	i	i	i	i	i	i
CCCCCCOC(=O)C(C#N)c1nc2ccccc2nc1N1CCN(CC)CC1 (centres undefined)	i	i	i	i	i	i
COc1ccc(OC)c(C(O)c2coc3ccc(O)c(CN4CCOCC4)c23)c1 (centres undefined)	i	i	i	i	i	i
Cc1c(C(=O)Nc2ccc(F)cc2)oc2ccc(S(=O)(=O)N3CCCC3)cc12	i	i	i	i	i	i
c1ccc2sc(Cc3nnc4n3CCCCC4)nc2c1	i	i	i	i	i	i
SMILES	Spn MK inh	NADH coupling	Fluor 339 460	Abs 340nm	DPM-DC inhibit	PMK inhibit
Cc1ccccc1OCCCCCn1ccnc1	i	i	i	i	i	i
Cc1sc2ncnc(N[C@@H](CCC(=O)O)C(=O)O)c2c1C	i	i	i	i	i	i
COc1cc(Cn2c(N)c(C#N)c3nc4ccccc4nc32)cc(OC)c1	i	i	3.9	i	nt	i
Cc1nn(C)c(C)c1NC(=O)CSc1nc(-c2ccccc2F)nc2c1cnn2-c1ccccc1	i	i	2.1	i	i	i
N#Cc1sc2nc3c(c(-c4cccnc4)c2c1N)CCC3	i	i	i	i	i	i
COc1ccc2[nH]c(C)c(CN3CCC(C)CC3)c(=O)c2c1	i	i	i	i	i	i
Cc1cc(-c2ccccc2)nc(=O)[nH]1	i	i	i	i	i	i
CCOC(=O)C1=C(C)N2C(=C(C#N)[C@@H]1c1ccc(C(=O)OC)cc1)SC[C@@]2(O)C(C)(C)C	i	i	i	i	i	i
CCN1C2=C(C(=O)CCC2)C(c2ccc(O)c(Br)c2)C2=C1CCCC2=O	i	i	2.1	i	nt	i
CN1CCN(Cc2c(O)ccc3c(=O)c(Oc4ccccc4Cl)c(C(F)(F)F)oc23)CC1	i	i	i	i	i	i
CSc1nc(NC(C)=O)nc(C)c1Cl	i	i	i	i	i	i
N#Cc1nc(-c2cccs2)oc1NCc1ccccc1Cl	i	i	2.4	i	nt	i
CN1CCN(C(=O)c2cc3c(s2)-c2ccccc2S(=O)(=O)C3)CC1	i	i	i	i	i	i
Cc1nn(-c2ccccc2)c2nc(-c3ccco3)cc(C(=O)O)c12	i	i	2	i	nt	i
COc1ccc2[nH]c3ccccc3c2c1	i	i	i	i	i	i
Cc1nc2sccn2c1-c1csc(NCc2ccccc2)n1	nt	i	i	i	i	i
CCCN1C(=O)c2ccccc2NC1c1ccc(OC)cc1O (centres undefined)	i	i	5	i	nt	i
CC(C)Cn1cc(C(=O)N2CCOCC2)c2c3ccccc3n(C)c2c1=O	i	i	2.6	i	i	i
Cc1ccccc1CS(=O)(=O)Cc1ccc(C(=O)NCc2cccnc2)o1	i	i	i	i	i	i
O=C(CN(CCN1CCOCC1)C(=O)Cn1nnc(-c2ccc(F)cc2)n1)NC1CCCCC1	i	i	3.6	i	nt	i
CCC(Oc1ccccc1)C(=O)Nc1ccc(-c2nnc(-c3ccco3)o2)cc1 (centres undefined)	i	i	2.8	i	i	i
COC(=O)c1[nH]c2cccc(OC)c2c1NC(=O)CCN1CCC(C(N)=O)CC1	i	i	2.9	i	i	i
Cc1nnc2sc(-c3ccc(-c4ccc(Cl)c(C(F)(F)F)c4)o3)nn12	i	i	3.7	i	nt	i
Cc1cccn2c(=O)c3cc(C(=O)NCc4ccccc4)c(=N)n(CCCN4CCOCC4)c3nc12	i	i	5.18	i	nt	i
CC(=O)Nc1ccc2c(c1)C(=O)N(C1CCCCC1)C2=O	i	i	3.8	i	nt	i
SMILES	Spn MK inh	NADH coupling	Fluor 339 460	Abs 340nm	DPM-DC inhibit	PMK inhibit
COc1cc2c(cc1OC)CN(C(=O)CC1CC3CCC1C3)CC2 (centres undefined)	i	i	i	i	i	i
Cc1[nH]nc2c1C(c1ccc(F)cc1)C1=C(CC(C)(C)CC1=O)N2 (centres undefined)	i	i	3.1	i	nt	i
c1coc(C2Nc3cccc4cccc(c34)N2)c1	i	i	3.8	i	nt	i
CCC1CCCCN1C(=O)CSc1nnc(CNC(=O)COc2ccc(Cl)cc2)o1 (centres undefined)	i	i	i	i	i	i
O=C(NC1CC1)c1cc2c(s1)-c1ccccc1OC2	i	i	2.1	i	nt	i
COc1cccc(Cn2c(N)c(C#N)c3nc4ccccc4nc32)c1OC	i	i	3.43	i	nt	i
c1coc(-c2nnc3sc(C4CCCCC4)nn23)c1	i	i	i	i	i	i
